The values below come from PubChem BioAssay (NCI).

Compounds without any hit were thinned out: in the full panel of roughly 83,000, 20% have a hit.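 Interpretation: 100, growth as untreated; towards 0, rising growth inhibition; 0, no net growth; 0 to -100, cell death. Compounds scoring below 10 were considered active.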 Active and inactive are the calls of the source.

This assay has as its system SF-539 CNS. Put plainly: NCI-60 one-dose screen, 48 h (100 = growth as untreated, 0 = no growth, -100 = all killed). To be noted: 10 µM unless noted.
Regarding `C(=C1c2ccccc2-c2ccccc21)c1ccncc1`, the growth was 56.3% (inactive). In the case of `O=Nc1c2cccnc2n2nnc3ccc(Cl)cc3c12` it was 91.4% (inactive); in that of `COc1ccc(/C=C2/SC(=Nc3c(C)nn(-c4ccccc4)c3N)NC2=O)cc1`, 23.6% (inactive); in that of `Cc1ccc(-c2c3c(N)c4c(nc3nc3c2c(C)nn3-c2ccccc2)CCC4)cc1`, 72.7% (inactive). Under `Cc1cc(-c2ccccc2)cc(C)n1` stands 102% (inactive). Under `CCSCC1CC(O)(c2ccccc2)C(c2ccccc2)C(c2ccc(Cl)cc2)O1` (centres undefined) stands -16.4% (active); under `COc1ccc(/C=C/C(=O)c2cccc(NS(C)(=O)=O)c2)cc1`, 94.7% (inactive).

Regarding `Cc1[nH]cnc1/C=C1\SC(N2CCCCC2)=NC1=O`, the growth was 100% (inactive). Regarding `C[N+]1(C)C2CC[C@@H]1CC(OC(=O)C(O)c1ccccc1)C2` (some centres undefined), the growth was 108% (inactive).

As to `CN(C)CCCN=c1cc2c(=O)n(CCCN(C)C)c(=O)c3c(NCCCN(C)C)cc4c(O)n(CCCN(C)C)c(=O)c1c4c3-2`, the growth is -23% (active). In the case of `C[C@]12CC[C@H](O)CC1=CC[C@@H]1[C@@H]2CC[C@]2(C)C(c3cccnc3)=CC[C@@H]12` it was 31.8% (inactive); in that of `CCOC(=O)Nc1ccc2c3c(cccc13)-c1ccccc1-2`, 21.9% (inactive); in that of `CSc1nc2nc3c(nc2c(=O)n1C)C(=O)c1ccccc1C3=O`, -99.8% (active). In the case of `O=C1/C(=C\c2coc3ccccc3c2=O)c2ccccc2N1c1c(Cl)cccc1Cl` it was 49.4% (inactive); in that of `O=C(Oc1cccc2ccccc12)c1ccccc1C(=O)c1ccccc1`, 103% (inactive); in that of `O=C1N=C(N2CCOCC2)S/C1=C\c1cn(-c2ccccc2)nc1-c1ccccc1`, 28.4% (inactive). As for `Cn1c(N2N=C(c3ccc(Cl)cc3)CC2c2ccccc2)nc(-c2ccccc2)c(C#N)c1=O` (centres undefined), the growth is 103% (inactive). For `O=C(O)CNC(=O)C1(N2C(=O)c3ccccc3C2=O)CCCC1`, the growth was 118% (inactive). In the case of `c1ccc(CN=C(NCc2ccccc2)NCc2ccccc2)cc1` it was 93.6% (inactive). In the case of `CN1CCN(CCCCCN=c2cc3c(=O)n(CCCCCN4CCN(C)CC4)c(=O)c4c(NCCCCCN5CCN(C)CC5)cc5c(O)n(CCCCCN6CCN(C)CC6)c(=O)c2c5c4-3)CC1` it was 10.4% (inactive). Under `Clc1ccc2c(c1)C(Br)c1cc(Cl)cc(Cl)c1-2` (centres undefined) stands 81.6% (inactive); under `CCCCCCCCCCCCC1CCCC(C)C1` (centres undefined), 118% (inactive); under `CC(=O)Nc1cc2c3c(cccc3c1)-c1ccccc1-2`, 39.7% (inactive). As to `Nc1ccc2c(c1)C(=O)c1cc(Cl)c(Cl)cc1-2`, the growth is 87.4% (inactive). Regarding `CCN(CC)c1ccc(/C=C/C(=O)c2cccc(NS(C)(=O)=O)c2)cc1`, the growth is 40.6% (inactive).

As for `Cc1ccc(OCC(=O)Nc2ccc(Oc3ccccc3)cc2)c([N+](=O)[O-])n1`, the growth is 78.3% (inactive). Under `Cc1nn(-c2ccccc2)cc1/C=C1\SC(N2CCCCC2)=NC1=O` stands 60.9% (inactive); under `COc1ccc(C2=NN(C(N)=S)C(c3ccc4c(c3)OCO4)C2)cc1` (centres undefined), 21.4% (inactive); under `COc1ccc(-c2c3c(N)nc(-c4ccncc4)nc3nc3c2c(C)nn3-c2ccccc2)cc1`, -40% (active). Consider `CCOC(=O)CCC(=O)O[C@H]1[C@H](O[C@@H]2[C@@H](C)[C@H](O[C@H]3C[C@@](C)(OC)[C@@H](O)[C@H](C)O3)[C@@H](C)C(=O)O[C@H](CC)[C@@](C)(O)[C@H](O)[C@@H](C)C(=O)[C@H](C)C[C@@]2(C)O)O[C@H](C)C[C@@H]1N(C)C`, for which the growth is 101% (inactive). Under `c1ccc(-c2oc(-c3ccccc3)c3ccccc23)cc1` stands 104% (inactive); under `O=[N+]([O-])c1cc([N+](=O)[O-])c(N2CCCC2)cc1NN=C(c1ccc(O)cc1)c1ccc(O)cc1`, 61.9% (inactive). `O=C1Nc2ccc(C(=O)O)c(O)c2C1=O`: the growth was 94.4% (inactive). In the case of `CCCCCCCCN(CCO)CCCCCCCC` it was 94.4% (inactive). Take `O=c1c2c(=NCCCN3CCCC3)cc3c(=O)n(CCCN4CCCC4)c(=O)c4c(NCCCN5CCCC5)cc(c(O)n1CCCN1CCCC1)c2c4-3`: the growth was -32.6% (active). Take `O=C(N/N=C/c1cccc([N+](=O)[O-])c1)c1ccc(Br)o1`: the growth was 98.4% (inactive). In the case of `Nc1ccc2c(c1)Cc1cc(Cl)c(Cl)cc1-2` it was 74.2% (inactive). Under `Nc1ncnc2c1CN(Cc1ccccc1)CC2` stands 99.2% (inactive); under `CC[C@@H](C)/C=C(C)/C=C/C(O)=C1\C(=O)N[C@@H](Cc2ccc(OC(=O)[C@@](OC)(c3ccccc3)C(F)(F)F)cc2)C1=O`, 114% (inactive).
